In the supplement of paper PMC9023506:
Structures can show the parent of a compound that is named as a salt.

Test system: Danio rerio larvae (5 dpf)
Experiment: habituation to 1-s acoustic pulses, difference vs DMSO (percentage points (treated minus DMSO)); higher = more of the behaviour than the DMSO vehicle control
Conditions: 10 µM; exposure time: 3 h pre-incubation + 3 h imaging
Protocol: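 5-dpf wild-type zebrafish larvae were imaged in 96-well plates. They were treated with 190 Tocris FDA-approved drugs at 10 µM (1 µl/ml DMSO) for 3 h before and 3 h during imaging at 28.5 °C, 48 larvae per drug. Automated image analysis gave % time moving and optomotor responses. Values are drug group mean minus DMSO vehicle mean (n=844), in percentage points, for 10 behaviours.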

SMILES | habituation to 1-s acoustic pulses
Cc1ccc(N(CC2=NCCN2)c2cccc(O)c2)cc1 [Phentolamine Mesylate] | 5.8
CCOC(=O)[C@H](CCc1ccccc1)N[C@H]1CCc2ccccc2N(CC(=O)O)C1=O [Benazepril hydrochloride] | 3.08
COc1cc([C@@H]2c3cc4c(cc3[C@@H](O[C@@H]3O[C@@H]5CO[C@@H](C)O[C@H]5[C@H](O)[C@H]3O)[C@H]3COC(=O)[C@H]23)OCO4)cc(OC)c1O [Etoposide] | 0.485
CCCCNc1cc(C(=O)O)cc(S(N)(=O)=O)c1Oc1ccccc1 [Bumetanide] | -0.875
CCN(CC)CCNC(=O)c1c(C)[nH]c(/C=C2\C(=O)Nc3ccc(F)cc32)c1C [Sunitinib malate] | 4.25
COc1ccccc1Oc1c(NS(=O)(=O)c2ccc(C(C)(C)C)cc2)nc(-c2ncccn2)nc1OCCO [Bosentan] | 4.23
Cc1ccsc1C(=CCCN1CCC[C@@H](C(=O)O)C1)c1sccc1C [Tiagabine hydrochloride] | 6.27
CN1CC[C@@H](NC(=O)Nc2ccc(C#N)cc2)C[C@@H]1c1nc2ccccc2[nH]1 | -0.957
CCCCCCCN(CC)CCCC(O)c1ccc(NS(C)(=O)=O)cc1 (stereo not given) [Ibutilide hemifumarate] | 2.78
CCN(Cc1ccncc1)C(=O)C(CO)c1ccccc1 (stereo not given) [Tropicamide] | -1.73
CCCN(CCc1cccs1)[C@H]1CCc2c(O)cccc2C1 [Rotigotine hydrochloride] | -12.9
Nc1cc(N2CCCCC2)nc(N)[n+]1[O-] [Minoxidil] | 5.2
Brc1c(NC2=NCCN2)ccc2nccnc12 | -5.95
N#Cc1ccc(C(c2ccc(C#N)cc2)n2cncn2)cc1 [Letrozole] | 2.44
Nc1nc(NC2CC2)c2ncn([C@H]3C=C[C@@H](CO)C3)c2n1 [Abacavir hemisulfate] | 3.08
O=C(NCC1CCCCN1)c1cc(OCC(F)(F)F)ccc1OCC(F)(F)F (stereo not given) [Flecainide acetate] | -2.35
OCCOCCN1CCN(C2=Nc3ccccc3Sc3ccccc32)CC1 [Quetiapine hemifumarate] | -4.36
CCC(C)(C)C(=O)O[C@H]1C[C@@H](C)C=C2C=C[C@H](C)[C@H](CC[C@@H]3C[C@@H](O)CC(=O)O3)[C@H]21 [Simvastatin] | -1.13
C[C@@H](O[C@H]1OCCN(Cc2n[nH]c(=O)[nH]2)[C@H]1c1ccc(F)cc1)c1cc(C(F)(F)F)cc(C(F)(F)F)c1 [Aprepitant] | 0.23
CN(C)CCc1c[nH]c2ccc(C[C@H]3COC(=O)N3)cc12 [Zolmitriptan] | -1.85

SMILES | habituation to 1-s acoustic pulses
Nc1nc(F)nc2c1ncn2[C@@H]1O[C@H](CO)[C@@H](O)[C@@H]1O [Fludarabine] | -1.56
CC(C)(C(=O)O)c1ccc(C(O)CCCN2CCC(C(O)(c3ccccc3)c3ccccc3)CC2)cc1 (stereo not given) [Fexofenadine hydrochloride] | 0.783
CCOC(=O)c1ncn2c1CN(C)C(=O)c1cc(F)ccc1-2 [Flumazenil] | -2.91
O=C(O)C[C@H](O)C[C@H](O)/C=C/c1c(C2CC2)nc2ccccc2c1-c1ccc(F)cc1 [Pitavastatin calcium] | -6.74
Cn1cnc([N+](=O)[O-])c1Sc1ncnc2[nH]cnc12 [Azathioprine] | -2.96
CCCc1nc2c(C)cc(-c3nc4ccccc4n3C)cc2n1Cc1ccc(-c2ccccc2C(=O)O)cc1 [Telmisartan] | -0.195
CC(C)(C)NC(=O)[C@@H]1C[C@@H]2CCCC[C@@H]2CN1C[C@@H](O)[C@H](Cc1ccccc1)NC(=O)[C@H](CC(N)=O)NC(=O)c1ccc2ccccc2n1 [Saquinavir mesylate] | -0.0249
NC(=O)OCC(COC(N)=O)c1ccccc1 [Felbamate] | 2.95
CC(CCc1ccc(O)cc1)NCCc1ccc(O)c(O)c1 (stereo not given) [Dobutamine hydrochloride] | 1.34
CN1CCN(CCCN2c3ccccc3Sc3ccc(Cl)cc32)CC1 [Prochlorperazine dimaleate] | -7.34
COc1cc2nccc(Oc3ccc(NC(=O)C4(C(=O)Nc5ccc(F)cc5)CC4)cc3)c2cc1OC | -4.53
Nc1ncn([C@H]2C[C@H](O)[C@@H](CO)O2)c(=O)n1 [Decitabine] | 5.67
OCc1cc(C(O)CNCCCCCCOCCCCc2ccccc2)ccc1O (stereo not given) [Salmeterol xinafoate] | 0.0601
CN(CCOc1ccc(NS(C)(=O)=O)cc1)CCc1ccc(NS(C)(=O)=O)cc1 [Dofetilide] | 5.42
CC(c1cc2ccccc2s1)N(O)C(N)=O (stereo not given) [Zileuton] | 7.12
CN(C)CCC[C@@]1(c2ccc(F)cc2)OCc2cc(C#N)ccc21 [Escitalopram oxalate] | -4.74
CC(C)CN(C[C@@H](O)[C@H](Cc1ccccc1)NC(=O)O[C@H]1CO[C@H]2OCC[C@H]21)S(=O)(=O)c1ccc(N)cc1 [Darunavir] | -1.13
Cc1cccc(C)c1OCC(C)N (stereo not given) [Mexiletine hydrochloride] | 5.97
Nc1ccn([C@@H]2O[C@H](CO)[C@@H](O)C2(F)F)c(=O)n1 [Gemcitabine hydrochloride] | -2.82
CS(=O)(=O)CCNCc1ccc(-c2ccc3ncnc(Nc4ccc(OCc5cccc(F)c5)c(Cl)c4)c3c2)o1 [Lapatinib] | -1.43
